The whole screen tested about 13,000 compounds, of which about 3,200 (25%) showed an effect of 50% or more. This is one part of the list.

What is called % Inhibition is the drop in the measured response relative to a control, in per cent.

The subject of the assay is P. falciparum stage V gametocytes. More on the design: BacTiter-Glo ATP luminescence viability of purified stage V gametocytes in 384-well plates, per cent inhibition versus DMSO. The settings on record: 48 h, 5 µM; inhibitor.
Consider `Cn1nccc1C(=O)NCCNCc1cccc(-c2ccc(-c3nc4cc(C(F)(F)F)ccc4[nH]3)s2)c1.O=C(O)C(F)(F)F` [TCMDC-133010], for which the “% Inhibition” value came out at 8.568%.

Take `Cc1[nH]c(C)c(-c2ccc(Oc3ccc(F)cc3)cc2)c(=O)c1Cl` [TCMDC-134728]: the “% Inhibition” value is listed as 77.31%.

Regarding `COc1ccc2ncc(F)c(CCN3CCC4(CC3)COC(c3cc5c(cn3)OCCO5)=N4)c2n1` [TCMDC-135741], the “% Inhibition” value is reported as 93.18%.

With `CC(=O)c1sc(Cc2nc3ccccc3s2)nc1C` [TCMDC-125337], the “% Inhibition” value is listed as 10.02%.

For `O=C(c1ccc(F)c2ccccc12)N1CCc2cc3nccc(N4CCN5CCC[C@H]5C4)c3cc21` [TCMDC-140043], the “% Inhibition” value is 23.61%.

For the compound `COc1ccc2nccc([C@@H](O)CN3CCC(NC(=O)c4cc5ccccc5[nH]4)CC3)c2c1` [TCMDC-140780], the “% Inhibition” value is -18.21%.

As for `NCc1cccc(-c2cccc(CN(C(=O)Nc3ccccc3)C3CCN(Cc4ccccc4)CC3)c2)c1` [TCMDC-140583], the “% Inhibition” value came out at 102.4%.

Take `Cc1cccc2nc(-c3ccc(-c4ccc(CN5CCC(CCN6CCCCC6)CC5)cc4)cc3)[nH]c12` [TCMDC-133929]: the “% Inhibition” value stood at 114%.

Take `O=C(Nc1ccc(Cl)c(Cl)c1)N[C@H]1CCN(CCCCCNC(=O)C2CC2c2ccc(Cl)c(Cl)c2)C1` (stereo partly shown) [TCMDC-136266]: the “% Inhibition” value is -8.426%.

In the case of `COc1ccc(CCCN2C(=O)C(c3ccccc3)(c3ccccc3)N=C2N)cc1` [TCMDC-136503], the “% Inhibition” value was -39.16%.

With `COc1ccc(-c2cc(C(=O)N[C@@H](CC3CCCCC3)C(=O)NCCN3CCCC3)ccc2O)cc1` [TCMDC-140802], the “% Inhibition” value is on record as 56.09%.

For `CO/C(=C\C=C\c1cc2cc(Cl)c(Cl)cc2[nH]1)C(=O)NCCCN1CCN(c2cccc(OCC(=O)Nc3ccccc3)c2)CC1` [TCMDC-139822], the “% Inhibition” value is given as -45.25%.

Regarding `COc1ccc(OC)c(-c2ccc(=O)n(CC(=O)Nc3cccc4ccccc34)n2)c1` [TCMDC-125146], the “% Inhibition” value was determined as 85.63%.

In the case of `O=C(Nc1ccc2c(c1)OCCO2)c1cc(-c2cccnc2)nc2ccc(Cl)cc12` [TCMDC-124362], the “% Inhibition” value came to -23.33%.

In the case of `CCC[C@@H]([C@@H](CC1CCCCC1)C(=O)N[C@@H](CCOC(=O)NCC)C(=O)Nc1nccs1)N(O)C=O` [TCMDC-138145], the “% Inhibition” value is 41.2%.

With `c1ccc2c(NCCCCCCNc3ccnc4ccccc34)ccnc2c1` [TCMDC-137913], the “% Inhibition” value is listed as 91.15%.

Consider `Cc1nc(-c2cccc(C(F)(F)F)c2)n2nc(Nc3ccc(OCCN4CCCC4)cc3)ncc12` [TCMDC-138911], for which the “% Inhibition” value is given as 108.6%.

Turning to `Cc1nc2c(-n3cc(Cn4ccnc4)c4ccccc43)ncnc2n1-c1ccc(Cl)cc1Cl` [TCMDC-136514], the “% Inhibition” value was 37.26%.

Turning to `CC(C)c1nc2c(N)nc(N)nc2nc1N` [TCMDC-141986], the “% Inhibition” value is 9.894%.

For `CC(C)(C(=O)Nc1ccc(C2CCC(NCC3CC3)CC2)c(Cl)c1)c1cccc(OC(F)F)c1` (stereo not shown) [TCMDC-134643], the “% Inhibition” value is 32%.

On to `CCCCCCN1CCC(NCc2cccc(C#N)c2)CC1` [TCMDC-141670], for which the “% Inhibition” value is listed as -17.05%.

On to `CCN1CCN(c2cc(C)c3cc(NC(=O)c4ccc(C(C)(C)C)cc4)ccc3n2)CC1` [TCMDC-125579], for which the “% Inhibition” value was determined as -38.88%.

`CCCN1CCN(CCCNC(=O)c2cc3c(-c4ccc(Cl)cc4)nn(C)c3s2)CC1` [TCMDC-124731]: the “% Inhibition” value is 12.34%.

Take `CCc1ccc(CN2CCC(CNC(=O)c3cc(-c4cccc(F)c4)cs3)C2)cc1` (stereo not shown) [TCMDC-134432]: the “% Inhibition” value is recorded as 99.62%.

Take `COc1ccc2c(NN=Cc3ccc(F)cc3)cc(C)nc2c1` [TCMDC-142086]: the “% Inhibition” value is on record as 107.2%.

On to `CN(C)CCOc1ccc(N2CCN(CCCCNC(=O)c3ccc(/C=C/c4cc(Cl)cc(Cl)c4)cc3)CC2)cc1` [TCMDC-138290], for which the “% Inhibition” value is given as 45.55%.

With `COc1ccc(CNc2ccc3nc(N)nc(N)c3c2)cc1` [TCMDC-139002], the “% Inhibition” value is given as 12.04%.

On to `O=C(Nc1cccnc1)c1cc(-c2cccnc2)nc2ccc(Cl)cc12` [TCMDC-124361], for which the “% Inhibition” value was determined as -11.56%.

For `CCOc1cc(C(C)C)ccc1C1CCN(CCCCNC(=O)c2ccc(NC(=O)c3ccc(Cl)cc3)cc2)CC1` [TCMDC-138385], the “% Inhibition” value was 20.72%.

Regarding `O=C(NC1CC1)c1ccc(N2CCCC(COc3ccc4c(c3)CCCC4)C2)nc1` (stereo not shown) [TCMDC-134263], the “% Inhibition” value is recorded as 18.7%.

With `COCCNCc1ccc(-c2ccc3c(Nc4ccc(F)cc4Cl)ccnc3c2)o1` [TCMDC-138448], the “% Inhibition” value is 12.72%.

For `CCCCn1c(SC(C)C)nc2c(c1=O)C1(CCCCC1)Cc1ccccc1-2` [TCMDC-123893], the “% Inhibition” value is on record as -5.467%.

In the case of `CS(=O)(=O)c1ccc(CCNCc2ccc(-c3ccc(CN(C(=O)C4CC(=O)c5ccccc54)C4Cc5ccccc5C4)cc3)nc2)cc1` (stereo not drawn) [TCMDC-141509], the “% Inhibition” value is on record as 97.27%.

As to `CON(C)C(=O)[C@@H](CCCCNC(=O)OCc1ccccc1)NC(=O)OC(C)(C)C` [TCMDC-132004], the “% Inhibition” value is on record as -2.99%.

Turning to `CCOc1cc(C(=O)N[C@@H](Cc2ccccc2)[C@H](O)CNCc2cccc(OC)c2)cc(N2CCCCS2(=O)=O)c1` [TCMDC-134521], the “% Inhibition” value came to -19.61%.

In the case of `CC1CCCN(c2ccc(NC(=O)c3cccs3)cc2[N+](=O)[O-])C1` (stereo not shown) [TCMDC-124625], the “% Inhibition” value was 1.853%.

With `CC1(CCc2ccccc2)N=C(N)N(Cc2ccccc2)C(=O)C1c1ccc(Cl)c(Cl)c1` (stereo not drawn) [TCMDC-136509], the “% Inhibition” value is 88.15%.

Turning to `Nc1ncnc2c1ncn2C(CO)Cc1ccc(O)cc1` (stereo not shown) [TCMDC-137893], the “% Inhibition” value is -20.6%.

For the compound `O=C(Nc1cccc(CN2CCN(C(=O)c3cccc(Cl)c3)CC2)c1)c1cccs1` [TCMDC-136326], the “% Inhibition” value came to 0.1034%.

For `CCN(CCNC(=O)Nc1cc(C(F)(F)F)cc(C(F)(F)F)c1)c1cccc(C)c1` [TCMDC-140386], the “% Inhibition” value was -30.95%.

For the compound `COc1ccc(-c2ccc(CNC3Cc4ccccc4C3)cc2)cc1S(=O)(=O)NCCN1CCCC1` [TCMDC-132472], the “% Inhibition” value is reported as 95.39%.

On to `CCNc1cc(C(=O)N[C@@H](Cc2ccccc2)[C@H](O)CNC(C)C)cc(N2CC(c3ccccc3)CCS2(=O)=O)c1` (stereo partly drawn) [TCMDC-134660], for which the “% Inhibition” value is reported as 43.25%.

Consider `Cc1cccc2[nH]c(-c3cccc(-c4cccc(NC(=O)Nc5ccc(Cl)cc5)c4)c3)nc12` [TCMDC-133179], for which the “% Inhibition” value is -25.81%.

Turning to `COc1cc2c(c(Cl)c1OC)CCN(Cc1ccccc1)CC2c1ccc(C(N)=O)cc1` (stereo not drawn) [TCMDC-132074], the “% Inhibition” value was 48.86%.

In the case of `COc1cc2nc(-c3ccccc3)nc(N3CCN(C(=O)c4ccco4)CC3)c2cc1OC` [TCMDC-125059], the “% Inhibition” value was -9.427%.

With `Cc1cccc2[nH]c(-c3cccc(-c4ccc(NC(=O)NCc5cccc(F)c5)cc4)c3)nc12` [TCMDC-133289], the “% Inhibition” value was found to be 46.25%.

Regarding `CN(C)CCC1CCN(CCS(=O)(=O)c2cccc(Nc3ncc(-c4cccc(F)c4)cn3)c2)CC1` [TCMDC-134374], the “% Inhibition” value is given as 1.071%.

Regarding `Cc1cc(Cc2ccc(S(=O)(=O)c3cc4c(cc3O)CCN(C)CC4)cc2)ccc1Cl` [TCMDC-135485], the “% Inhibition” value is listed as 17.27%.

On to `CCCCC(=O)Nc1nc2ccc([N+](=O)[O-])cc2s1` [TCMDC-123686], for which the “% Inhibition” value was determined as -7.174%.

`CCCCCCCNCCNc1cc(C)nc2ccccc12` [TCMDC-137556]: the “% Inhibition” value is on record as 91.75%.

On to `Cc1cccc2nc(-c3ccc(-c4cccc(CN5CCCC(O)C5)c4)s3)[nH]c12.O=C(O)C(F)(F)F` (stereo not shown) [TCMDC-133834], for which the “% Inhibition” value worked out at -3.04%.

`NC1CCCN(Cc2cccc(-c3ccc(-c4nc5ccc(F)cc5[nH]4)cc3)c2)C1` (stereo not shown) [TCMDC-133855]: the “% Inhibition” value was 20.47%.

Consider `CC(C)c1cc(N)c2cc(NC(=O)COCC(=O)Nc3ccc4nc(C(C)C)cc(N)c4c3)ccc2n1` [TCMDC-140151], for which the “% Inhibition” value was 20.51%.

`Cc1cccc(CN2CCC(Oc3ccc(NC(=O)c4cccs4)cc3Cl)CC2)n1` [TCMDC-133964]: the “% Inhibition” value was 24.07%.

As to `Nc1c(Cl)cc(C(O)CNCCCCCCOCCc2ccc(CO)s2)cc1Cl` (stereo not drawn) [TCMDC-132092], the “% Inhibition” value is listed as 55.37%.

In the case of `Clc1cc(Cl)cc(Nc2ccnc(Nc3cc(Cl)cc(Cl)c3)n2)c1` [TCMDC-134277], the “% Inhibition” value is on record as -19.19%.

In the case of `O=C(Nc1ccc(Cl)cc1)Nc1cccc(-c2cccc(-c3nc4ccc(C(F)(F)F)cc4[nH]3)c2)c1` [TCMDC-133180], the “% Inhibition” value is given as -47.4%.

Take `Cc1cc(-c2ccc(CNC3CCN(C)CC3)cc2)ccc1S(=O)(=O)NCc1ccccc1` [TCMDC-132474]: the “% Inhibition” value is 44.56%.

Consider `Oc1ccc(CCCNc2nc(NCc3cccc4ccccc34)nc(N3CCNCC3)n2)cc1` [TCMDC-133394], for which the “% Inhibition” value was 8.629%.

Turning to `C[C@@H](Oc1cc(-n2cnc3ccc(OCC4CCN(S(C)(=O)=O)CC4)cc32)sc1C(N)=O)c1ccccc1C(F)(F)F` [TCMDC-135685], the “% Inhibition” value is recorded as 34.9%.

As to `O=C(Cc1cccc(Cl)c1)Nc1ccc(N2CCC(NCc3ccc4ncccc4c3)CC2)cc1` [TCMDC-124660], the “% Inhibition” value was 24.81%.

Source of the values: paper PMC4552634, “A New Set of Chemical Starting Points with Plasmodium falciparum Transmission-Blocking Potential for Antimalarial Drug Discovery” (PLoS ONE, 2015).
